Source: PubChem BioAssay
ELG1 repair inh: qHTS screen for small molecules that inhibit ELG1-dependent DNA repair in human embryonic kidney (HEK293T) cells expressing luciferase-tagged ELG1. HEK293T ELG1-luciferase reporter, luminescence, 16 h; DNA damage induced by 5-fluorouridine. Potency, µM (series often up to 46.1 µM), for the others: top-dose activity change, negative = inhibition, most hits filed as inhibitors. 330,000 tested, 2.3% active. AID 504467, 2011; note: potency is the fitted concentration of half-maximal effect; nearly all actives have a fitted effect of over 55% in size
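5-Fluorouridine DNA damage + compound/DMSO, 2,000 cells/well, 16 h, 37 °C/5% CO2. ONE-Glo, 30 min RT, luminescence. Readout = decrease in reporter signal.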
IL-1B inflam inh: qHTS for Inhibitors of Inflammasome Signaling: IL-1-beta AlphaLISA Primary Screen; activity change, % at 57.5 µM; 360,000 tested, 4.7% active; THP-1 LPS/ATP IL-1B secretion, AlphaLISA, 16 h; hits give low values; in the data active = activity change below about -50%; inconclusive = mostly about -30% to -49%
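Secreted IL-1B measured by AlphaLISA bead assay after 16 h compound exposure of THP-1 cells; compounds (final up to 57.5 uM) added 1 h before LPS (250 ng/mL) and ATP (1.25 mM) stimulation; lower signal means less secretion.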
HT1080-NT tox: qHTS for induction of synthetic lethality in tumor cells producing 2HG: qHTS for the HT-1080-NT fibrosarcoma cell line. AID 686970, 2013. HT-1080-NT fibrosarcoma viability, CellTiter-Glo ATP luminescence, 48 h. 360,000 tested, 1.6% active. Potency, µM (doses to about 46.1 µM), for the others: top-dose activity, negative = less viability, most hits filed as cytotoxic;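 note: NT is the 2HG producing partner of a matched IDH1 knockdown line; potency is the fitted concentration of half-maximal effect; 0% = DMSO-treated cells and -100% = media-only wells without cells; nearly all actives have a fitted effect of over 55% in size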
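750 cells/well, RPMI + 5% FBS; 2 h settle, compound pin-transfer, 48 h at 37 degrees C. CellTiter-Glo 10 min RT, luminescence. Normalized to DMSO and media-only wells.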
TDP1 cell CPT: qHTS for Inhibitors of human tyrosyl-DNA phosphodiesterase 1 (TDP1): qHTS in cells in presence of CPT; chicken DT40 Tdp1-/-;hTDP1 cells + 20 nM CPT, ATP luminescence, 48 h; Potency, µM (top dose mostly 46.2 µM), inactives show at the top dose activity change, negative = growth inhibition, hits mostly inhibitors; 420,000 tested, 12% active; note: potency is the fitted concentration of half-maximal effect; nearly all actives have a fitted effect of over 55% in size
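Chicken DT40 Tdp1-/- cells complemented with human TDP1, 400 cells/well, exposed to compounds plus 20 nM camptothecin for at least 48 h at 37 C; viability read as ATP content by CellTiter-Glo luminescence.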
HT1080 IDH1KD tx: qHTS for induction of synthetic lethality in tumor cells producing 2HG: qHTS for the HT-1080-IDH1KD cell line | HT-1080 IDH1 knockdown viability, ATP luminescence, 48 h | Potency, µM (series often up to 46.1 µM), for inactives: at the highest dose activity, negative = toxicity, hits mostly cytotoxic | 360,000 tested, 2% active;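 note: potency is the fitted concentration of half-maximal effect; 0% = DMSO wells and -100% = cell-free medium wells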
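In this qHTS, HT-1080 cells depleted of IDH1 are exposed for 48 h at 37 °C to compound titrations. Toxicity is scored from CellTiter-Glo luminescence, with DMSO as full viability and medium alone as none.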
DT40 TDP1 no CPT: qHTS for Inhibitors of human tyrosyl-DNA phosphodiesterase 1 (TDP1): qHTS in cells in absence of CPT | DT40 Tdp1-/- hTDP1 cells, no CPT, ATP luminescence, 48 h | Potency, µM (doses to about 46.2 µM), for the others: at the highest dose activity change, negative = growth inhibition, actives largely listed as inhibitors | 420,000 tested, 15% active; note: potency is the fitted concentration of half-maximal effect; nearly all actives have a fitted effect of over 55% in size
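Camptothecin absent (DMSO only). Human TDP1-complemented DT40 knockout cells, 400 cells/well, 37 °C for minimum 48 hr; ATP measured via CellTiter-Glo, 30 min dark incubation, luminescence.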
Numbers without * were called inactive; u = inconclusive; x = no result given; [ ] = remark or other dose. An excerpt weighted towards active compounds, which were near 19% of everything screened. Unless noted, calls come from the whole dose curve; as a rule, active = well fitted curve in the direction sought with a large enough effect; inconclusive = small, poorly fitted or top-dose-only effect, or another doubt; inactive = no such curve, though single readings can be large; an effect the other way counts as inactive or inconclusive. Unless noted, % is set by controls: 0 for no effect and ±100 for the full control effect.

SMILES	ELG1 repair inh	IL-1B inflam inh	HT1080-NT tox	TDP1 cell CPT	HT1080 IDH1KD tx	DT40 TDP1 no CPT
O=C(c1cccc(S(=O)(=O)N2CCCCC2)c1)N(CCc1ccccc1)Cc1ccccc1	u	2	-3%	18µM*	-2%	u
Cc1ccc(CNCCC2=CCCCC2)cc1	-2%	-69*	-2%[9.24 µM]	u	u	23µM*
CN(C)CCNC(=O)c1cc2c(s1)-c1ccc(Cl)cc1SC2	u	-20	u	2.6µM*	u	8.2µM*
CC(=O)c1ccc(OCCCC(=O)NCCc2ccc(C(F)(F)F)cc2)cc1	-11%	-11	-16%	-11%	-13%	-22%
O=C(CSc1cn(CC(=O)N2CCCCC2)c2ccccc12)Nc1ccccc1	x	x	x	-3%	x	u
CCN1CCN(Cc2c(O)ccc3c2O/C(=C\c2ccccc2)C3=O)CC1	-7%	-5	-8%	-23%	0%	-18%
Cc1nc(Nc2ccc(Cl)cc2)c2nnn(Cc3ccccc3)c2n1	-1%	-1	-25%	u	-16%	u
CC(C)Oc1ccc(C(CC(=O)O)NC(=O)Cc2ccccc2)cc1 (stereo unspecified)	22%	12	23%	9%	9%	2%
O=C(C1CCN(S(=O)(=O)c2ccc(Br)s2)CC1)N1CCCCC1	u	-6	-11%	u	-9%	21µM*
Cn1cnnc1Sc1ccc(C(=O)NCCC23CC4CC(CC(C4)C2)C3)cc1[N+](=O)[O-]	-3%	9	u	10µM*	u	u
Cc1cc(C)c2nc3nc(C)c(C)cc3c(N)c2c1	5%	-89*	u	8.2µM*	13µM*	6.5µM*
Cc1ccc(S(=O)(=O)N(C)C)cc1NC(=O)C(C)OC(=O)C1CCC1 (stereo unspecified)	-2%	1	3%	1%	17%	13%
COc1ccccc1NC(=O)Cn1c(O)c(N=NC(=O)c2ccccc2O)c2ccccc21	u	13	-5%	0.92µM*	0%	1.8µM*
COc1ccc(Cn2nnnc2C(c2ccc(C)cc2)N2CCN(C3CCCC3)CC2)cc1 (stereo unspecified)	-2%	u	u	16µM*	-26%	9.2µM*
CCOc1ccc(NC(=O)c2cccc(NC(=O)c3ccccc3)c2)cc1	u	-16	-19%	u	-20%	u
CCCCOC(=O)CSc1nnc(-c2ccc(C)cc2)o1	x	x	x	-16%	x	-26%
CCOc1cc(/C=N/NC(=O)c2nn(C)cc2Br)ccc1OCc1ccccc1Cl	u	-16	-18%	21µM*	-13%	16µM*
CN(C)c1ccc(/C=C/c2ccc3ccccc3[n+]2C)cc1	u	-107*	u	0.16µM*	1.3µM*	0.13µM*
O=C(NCCC(F)(F)F)c1cccc2c(-c3ccc(F)c(F)c3)coc12	x	-16	-2%	u	5%	u
Cc1cc(O)c(C2=Nc3ccccc3SC(c3ccc(Cl)cc3)C2)c(=O)o1 (stereo unspecified)	u	16	u	5.2µM*	3%	7.3µM*
CCc1nn(CC(=O)NC(C)C)c(=O)c2cc3cc(F)ccc3n12	x	x	x	6%	x	-13%
N#CC1=C(N)N2C(=C(C#N)C1c1ccc(Br)cc1)Nc1ccccc12 (stereo unspecified)	2.9µM*	u	u	6.5µM*	u	3.3µM*
